# Measured values from the supplement of paper PMC12282887.
# ± gives the standard deviation of the averaged measurements.
# Assays:
# Assay in all cases: promoter activity interaction Z-score (Lux/OD deviation from empty-vector control); higher = stronger promoter induction by the compound
# [1] = tested on: E. coli BW25113 acrABp lux reporter
# Outline: (§1)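 E. coli BW25113 luxCDABE reporter strains grew at 37°C in 40 µl LB Lennox in 384-well plates, with OD600 and luminescence read every 30 min for 12 h. After integration over 0–8 h for wild type or 1–9 h for deletion strains, wells under 10% of the median growth value were removed. Each score is the Z-transformed residual of growth-normalised luminescence fitted against a control.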
# [2] = tested on: E. coli BW25113 marRABp lux reporter
# Outline: as §1
# [3] = tested on: E. coli BW25113 micFp lux reporter
# Outline: as §1
# [4] = tested on: E. coli BW25113 ompFp lux reporter
# Outline: as §1
# [5] = tested on: E. coli BW25113 robp lux reporter
# Outline: as §1
# [6] = tested on: E. coli BW25113 soxSp lux reporter
# Outline: as §1
# [7] = tested on: E. coli BW25113 tolCp lux reporter
# Outline: as §1
# [8] = 3.1 µg/ml, genetic background: wild type
# [9] = 3.1 µg/ml, genetic background: ΔmarA
# [10] = 3.1 µg/ml, genetic background: Δrob
# [11] = 3.1 µg/ml, genetic background: ΔsoxS
# [12] = 6.1 µg/ml, genetic background: wild type
# [13] = 6.1 µg/ml, genetic background: ΔmarA
# [14] = 6.1 µg/ml, genetic background: Δrob
# [15] = 6.1 µg/ml, genetic background: ΔsoxS
# [16] = 12.2 µg/ml, genetic background: wild type
# [17] = 12.2 µg/ml, genetic background: ΔmarA
# [18] = 12.2 µg/ml, genetic background: Δrob
# [19] = 12.2 µg/ml, genetic background: ΔsoxS
# [20] = 24.5 µg/ml, genetic background: wild type
# [21] = 24.5 µg/ml, genetic background: Δrob
# [22] = 24.5 µg/ml, genetic background: ΔsoxS
# [23] = 24.5 µg/ml, genetic background: ΔmarA
# [24] = 0.11 µg/ml, genetic background: wild type
# [25] = 0.11 µg/ml, genetic background: ΔmarA
# [26] = 0.11 µg/ml, genetic background: Δrob
# [27] = 0.11 µg/ml, genetic background: ΔsoxS
# [28] = 0.23 µg/ml, genetic background: wild type
# [29] = 0.23 µg/ml, genetic background: ΔmarA
# [30] = 0.23 µg/ml, genetic background: Δrob
# [31] = 0.23 µg/ml, genetic background: ΔsoxS
# [32] = 0.46 µg/ml, genetic background: wild type
# [33] = 0.46 µg/ml, genetic background: ΔmarA
# [34] = 0.46 µg/ml, genetic background: Δrob
# [35] = 0.46 µg/ml, genetic background: ΔsoxS
smiles,measurement,setting,value
COc1ccc(C[C@H](N)C(=O)N[C@H]2[C@@H](O)[C@H](n3cnc4c(N(C)C)ncnc43)O[C@@H]2CO)cc1 [Puromycin],promoter activity interaction Z-score,[1]; [8],-0.169 ± 0.22
same,promoter activity interaction Z-score,[1]; [9],0.738 ± 0.17
same,promoter activity interaction Z-score,[1]; [10],0.211 ± 0.055
same,promoter activity interaction Z-score,[1]; [11],0.2622 ± 0.0026
same,promoter activity interaction Z-score,[1]; [12],-0.104 ± 0.052
same,promoter activity interaction Z-score,[1]; [13],0.582 ± 0.0062
same,promoter activity interaction Z-score,[1]; [14],0.153 ± 0.24
same,promoter activity interaction Z-score,[1]; [15],0.199 ± 0.57
same,promoter activity interaction Z-score,[1]; [16],-0.0259 ± 0.33
same,promoter activity interaction Z-score,[1]; [17],-0.302 ± 0.48
same,promoter activity interaction Z-score,[1]; [18],0.308 ± 0.44
same,promoter activity interaction Z-score,[1]; [19],0.649 ± 0.26
same,promoter activity interaction Z-score,[1]; [20],3.35 ± 1.5
same,promoter activity interaction Z-score,[1]; [21],3.54
same,promoter activity interaction Z-score,[1]; [22],0.855
same,promoter activity interaction Z-score,[2]; [8],0.00293 ± 0.13
same,promoter activity interaction Z-score,[2]; [9],0.189 ± 0.15
same,promoter activity interaction Z-score,[2]; [10],0.309 ± 0.18
same,promoter activity interaction Z-score,[2]; [11],0.0658 ± 0.096
same,promoter activity interaction Z-score,[2]; [12],0.213 ± 0.31
same,promoter activity interaction Z-score,[2]; [13],0.623 ± 0.33
same,promoter activity interaction Z-score,[2]; [14],0.273 ± 0.14
same,promoter activity interaction Z-score,[2]; [15],0.534 ± 0.15
same,promoter activity interaction Z-score,[2]; [16],0.362 ± 0.15
same,promoter activity interaction Z-score,[2]; [17],0.61 ± 0.46
same,promoter activity interaction Z-score,[2]; [18],0.305 ± 0.046
same,promoter activity interaction Z-score,[2]; [19],0.522 ± 0.076
same,promoter activity interaction Z-score,[2]; [20],1.38 ± 0.23
same,promoter activity interaction Z-score,[2]; [21],2.58
same,promoter activity interaction Z-score,[3]; [8],0.0526 ± 0.12
same,promoter activity interaction Z-score,[3]; [9],0.103 ± 0.069
same,promoter activity interaction Z-score,[3]; [10],0.103 ± 0.15
same,promoter activity interaction Z-score,[3]; [11],0.0839 ± 0.0077
same,promoter activity interaction Z-score,[3]; [12],0.357 ± 0.041
same,promoter activity interaction Z-score,[3]; [13],0.0213 ± 0.081
same,promoter activity interaction Z-score,[3]; [14],0.102 ± 0.074
same,promoter activity interaction Z-score,[3]; [15],0.145 ± 0.035
same,promoter activity interaction Z-score,[3]; [16],0.699 ± 0.21
same,promoter activity interaction Z-score,[3]; [17],-0.00373 ± 0.096
same,promoter activity interaction Z-score,[3]; [18],0.459 ± 0.3
same,promoter activity interaction Z-score,[3]; [19],0.738 ± 0.034
same,promoter activity interaction Z-score,[3]; [20],1.71 ± 0.31
same,promoter activity interaction Z-score,[3]; [23],-0.484
same,promoter activity interaction Z-score,[3]; [21],0.834 ± 0.41
same,promoter activity interaction Z-score,[3]; [22],1.39 ± 0.35
same,promoter activity interaction Z-score,[4]; [8],0.322 ± 0.085
same,promoter activity interaction Z-score,[4]; [9],1.17 ± 0.67
same,promoter activity interaction Z-score,[4]; [10],0.656 ± 0.1
same,promoter activity interaction Z-score,[4]; [11],0.816 ± 0.3
same,promoter activity interaction Z-score,[4]; [12],0.855 ± 0.35
same,promoter activity interaction Z-score,[4]; [13],1.33 ± 0.85
same,promoter activity interaction Z-score,[4]; [14],0.692 ± 0.034
same,promoter activity interaction Z-score,[4]; [15],0.84 ± 0.13
same,promoter activity interaction Z-score,[4]; [16],0.351 ± 0.31
same,promoter activity interaction Z-score,[4]; [17],0.942 ± 0.49
same,promoter activity interaction Z-score,[4]; [18],0.448 ± 0.37
same,promoter activity interaction Z-score,[4]; [19],1.03 ± 0.34
same,promoter activity interaction Z-score,[4]; [20],0.599 ± 1.4
same,promoter activity interaction Z-score,[5]; [8],0.0602 ± 0.017
same,promoter activity interaction Z-score,[5]; [9],0.523 ± 0.036
same,promoter activity interaction Z-score,[5]; [10],0.5595 ± 0.0042
same,promoter activity interaction Z-score,[5]; [11],-0.174 ± 0.69
same,promoter activity interaction Z-score,[5]; [12],0.596 ± 0.45
same,promoter activity interaction Z-score,[5]; [13],0.0157 ± 0.15
same,promoter activity interaction Z-score,[5]; [14],0.269 ± 0.22
same,promoter activity interaction Z-score,[5]; [15],0.279 ± 0.33
same,promoter activity interaction Z-score,[5]; [16],-0.231 ± 0.16
same,promoter activity interaction Z-score,[5]; [17],0.0377 ± 0.16
same,promoter activity interaction Z-score,[5]; [18],-0.211 ± 0.45
same,promoter activity interaction Z-score,[5]; [19],0.0544 ± 0.43
same,promoter activity interaction Z-score,[5]; [20],-0.191
same,promoter activity interaction Z-score,[5]; [23],-0.499
same,promoter activity interaction Z-score,[6]; [8],-0.228 ± 0.044
same,promoter activity interaction Z-score,[6]; [9],-0.0397 ± 0.09
same,promoter activity interaction Z-score,[6]; [10],0.102 ± 0.24
same,promoter activity interaction Z-score,[6]; [11],0.373 ± 0.73
same,promoter activity interaction Z-score,[6]; [12],-0.0604 ± 0.21
same,promoter activity interaction Z-score,[6]; [13],0.0219 ± 0.021
same,promoter activity interaction Z-score,[6]; [14],-0.144 ± 0.099
same,promoter activity interaction Z-score,[6]; [15],0.298 ± 0.46
same,promoter activity interaction Z-score,[6]; [16],0.0076 ± 0.14
same,promoter activity interaction Z-score,[6]; [17],0.0786 ± 0.15
same,promoter activity interaction Z-score,[6]; [18],0.00948 ± 0.09
same,promoter activity interaction Z-score,[6]; [19],0.315 ± 0.021
same,promoter activity interaction Z-score,[6]; [20],-0.0601 ± 0.063
same,promoter activity interaction Z-score,[6]; [23],-0.197 ± 0.049
same,promoter activity interaction Z-score,[6]; [21],-0.131 ± 0.33
same,promoter activity interaction Z-score,[6]; [22],0.525 ± 0.4
same,promoter activity interaction Z-score,[7]; [8],-0.726 ± 1
same,promoter activity interaction Z-score,[7]; [9],-0.59 ± 0.65
same,promoter activity interaction Z-score,[7]; [10],-0.281 ± 0.23
same,promoter activity interaction Z-score,[7]; [11],0.126 ± 0.63
same,promoter activity interaction Z-score,[7]; [12],-0.252 ± 0.51
same,promoter activity interaction Z-score,[7]; [13],-0.611 ± 0.2
same,promoter activity interaction Z-score,[7]; [14],-0.785 ± 0.27
same,promoter activity interaction Z-score,[7]; [15],-0.165 ± 0.34
same,promoter activity interaction Z-score,[7]; [16],-0.285 ± 0.69
same,promoter activity interaction Z-score,[7]; [17],0.412 ± 0.11
same,promoter activity interaction Z-score,[7]; [18],-0.374 ± 0.33
same,promoter activity interaction Z-score,[7]; [19],-0.186 ± 0.2
same,promoter activity interaction Z-score,[7]; [20],1.04 ± 0.64
same,promoter activity interaction Z-score,[7]; [23],1.74
same,promoter activity interaction Z-score,[7]; [21],-0.0754 ± 0.73
same,promoter activity interaction Z-score,[7]; [22],0.227 ± 0.79
N[C@@H](C(=O)N[C@@H]1C(=O)N2C(C(=O)O)=C(Cl)CS[C@H]12)c1ccccc1 [Cefaclor],promoter activity interaction Z-score,[1]; [24],-0.0672 ± 0.0046
same,promoter activity interaction Z-score,[1]; [25],0.0667 ± 0.63
same,promoter activity interaction Z-score,[1]; [26],-0.0825 ± 0.022
same,promoter activity interaction Z-score,[1]; [27],0.202 ± 0.33
same,promoter activity interaction Z-score,[1]; [28],0.0822 ± 0.27
same,promoter activity interaction Z-score,[1]; [29],-0.226 ± 0.26
same,promoter activity interaction Z-score,[1]; [30],-0.0254 ± 0.2
same,promoter activity interaction Z-score,[1]; [31],0.108 ± 0.18
same,promoter activity interaction Z-score,[1]; [32],-0.327 ± 0.23
same,promoter activity interaction Z-score,[1]; [33],0.267 ± 0.91
same,promoter activity interaction Z-score,[1]; [34],0.0322 ± 0.2
same,promoter activity interaction Z-score,[1]; [35],0.0468 ± 0.32
same,promoter activity interaction Z-score,[3]; [24],-0.186 ± 0.14
same,promoter activity interaction Z-score,[3]; [25],-0.0579 ± 0.053
same,promoter activity interaction Z-score,[3]; [26],-0.0069 ± 0.16
same,promoter activity interaction Z-score,[3]; [27],-0.168 ± 0.014
same,promoter activity interaction Z-score,[3]; [28],0.286 ± 0.18
same,promoter activity interaction Z-score,[3]; [29],0.0237 ± 0.12
same,promoter activity interaction Z-score,[3]; [30],-0.137 ± 0.035
same,promoter activity interaction Z-score,[3]; [31],-0.23 ± 0.11
same,promoter activity interaction Z-score,[3]; [32],-0.0523 ± 0.022
same,promoter activity interaction Z-score,[3]; [33],-0.0548 ± 0.1
same,promoter activity interaction Z-score,[3]; [34],0.072 ± 0.35
same,promoter activity interaction Z-score,[3]; [35],0.0997 ± 0.0034
same,promoter activity interaction Z-score,[4]; [24],-0.0486 ± 0.033
same,promoter activity interaction Z-score,[4]; [25],0.00202 ± 0.074
same,promoter activity interaction Z-score,[4]; [26],-0.037 ± 0.097
same,promoter activity interaction Z-score,[4]; [27],0.00353 ± 0.4
same,promoter activity interaction Z-score,[4]; [28],0.205 ± 0.32
same,promoter activity interaction Z-score,[4]; [29],-0.158 ± 0.14
